Data from PubChem BioAssay AID602179 (National Center for Advancing Translational Sciences (NCATS), 2012).
In all, about 390,000 compounds went through this assay and about 360 (0.092%) were called active. This is one part of a sample in which actives are shown more often than they occur. The call rests on the fitted dose curve; in most records, active means well fitted inhibition curve with a large enough effect; inconclusive means small, poorly fitted or top-dose-only effect; inactive means no such curve, though single readings can be large or run the other way.

The compounds below were run against Isocitrate dehydrogenase [NADP] cytoplasmic (Homo sapiens) (UniProt O75874) (assay: qHTS for Inhibitors of mutant isocitrate dehydrogenase 1 (IDH1): qHTS). Conditions: IDH1-R132H enzyme, NADPH consumption, diaphorase/resazurin fluorescence; series mostly up to 76.6 µM.
Chain of Isocitrate dehydrogenase [NADP] cytoplasmic (Homo sapiens) (O75874 whole entry R132H, stated change not applied): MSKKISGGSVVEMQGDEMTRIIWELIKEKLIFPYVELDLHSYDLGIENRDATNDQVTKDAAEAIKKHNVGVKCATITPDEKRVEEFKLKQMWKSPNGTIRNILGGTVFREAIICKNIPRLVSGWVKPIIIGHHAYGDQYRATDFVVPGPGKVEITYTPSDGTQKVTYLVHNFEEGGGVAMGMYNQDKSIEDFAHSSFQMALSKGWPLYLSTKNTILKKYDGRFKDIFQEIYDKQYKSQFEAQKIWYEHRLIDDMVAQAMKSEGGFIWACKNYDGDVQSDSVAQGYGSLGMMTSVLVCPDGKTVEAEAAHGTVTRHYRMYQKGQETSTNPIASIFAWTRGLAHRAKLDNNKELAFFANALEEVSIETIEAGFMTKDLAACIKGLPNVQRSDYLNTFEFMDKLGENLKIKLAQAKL
In short: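 IDH1-R132H (0.5 ug/mL) preincubated 30 min with compound, then NADPH (0.016 mM) and alpha-KG (2 mM) added; 80 min at RT, pH 7.5. Remaining NADPH coupled via diaphorase/resazurin to fluorescence (540/590 nm); concentration-response curves normalized to no-enzyme control.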
Further: nearly all actives have a fitted effect of over 65% in size.
Potency means the concentration at half of the fitted maximal effect.

Potency, active:
COC(=O)c1ccc(-c2c(-c3ccccc3)ncc3cc(OC)c(OC)cc23)cc1 39.8 µM
CCCc1nc2c(c(=O)c3ccccc3n2C)c(=O)n1C1CCCCCC1 46.5 µM
O=C(NC(Nc1nc2ccc([N+](=O)[O-])cc2s1)(C(F)(F)F)C(F)(F)F)c1ccccc1 9.27 µM

Potency, inactive:
Cc1ccc(N2CC(C(=O)Nc3ccc(N(C)C)cc3)CC2=O)cc1Cl (configuration not stated)
Cc1ccc2c(c1)N(C(=O)Nc1ccc(Br)cc1F)CCO2
Cc1ccc(CNC(=O)CSc2c(C)cnc3c2c(=O)n(C)c(=O)n3C)cc1
CC1CCCCN1S(=O)(=O)c1ccc(F)c(C(=O)Nc2ccccc2C(F)(F)F)c1 (configuration not stated)
CCOc1ccc(Nc2oc(/C=C/c3ccc(F)cc3)nc2C#N)cc1
COc1ccc(Cl)cc1N(C)C(=O)c1cc2c(=O)oc3ccc(C)cc3c2s1
Cc1ccc(OCC(=O)OCc2cc(=O)n3nc(C4CC4)sc3n2)cc1C
O=C(CN1CCSc2ccccc21)N1CCN(c2ccccc2)CC1
O=C(CN1C(=O)CCn2nc(-c3ccccc3)cc21)NCc1ccccc1
CCOc1ccc(-c2n[nH]c3c2C(c2ccccc2OC)N(c2ccc(Br)cc2)C3=O)cc1 (configuration not stated)
CN(C(=O)CSc1nc2ccccc2n1Cc1ccccc1C#N)c1ccccc1
CSc1ccc(C2c3c(oc4ccccc4c3=O)C(=O)N2CCCN2CCOCC2)cc1 (configuration not stated)
CCCCN(CC)CCCNC(=O)c1nn(C)c2c1CSc1ccccc1-2
CCOC(=O)c1c(C)[nH]c(C)c1S(=O)(=O)N1CCCC(C(=O)NCc2ccccc2Cl)C1 (configuration not stated)
CCOc1ccc(NC(=O)C(=O)NCCc2csc3nc(-c4ccccc4F)nn23)cc1
COc1ccc(-c2nc(CN3CCC(C(=O)NCCN(CC(C)C)CC(C)C)CC3)c(C)o2)cc1OC
Cc1c(Cl)cccc1-c1ccc(CNCCCSc2nnnn2C)o1
CN(Cc1ccccc1)S(=O)(=O)c1ccc(F)c(C(=O)Nc2cccc(Cl)c2Cl)c1
CN(C)c1cccc(C(=O)Nc2nc3ccc(S(=O)(=O)NC(C)(C)C)cc3s2)c1
CCOc1ccc(S(=O)(=O)N(CC(=O)NCCSCc2ccc(C)cc2)c2ccccc2)cc1
Cc1ccc(C)c(NC(=O)C2CCCN(S(=O)(=O)c3cn(C)cn3)C2)c1 (configuration not stated)
O=C(Nc1nc2c(s1)CCCC2)c1ccccc1F
Cc1nn(-c2nc(-c3ccccc3)cc(C(F)(F)F)n2)c(C)c1Cl
COc1ccccc1Nc1nc(N)nc(N)c1S(=O)(=O)c1ccccc1
COc1ccc2c(C)c(CCC(=O)NCc3ccc(OC)c(OC)c3)c(=O)oc2c1
COc1cc(OC)c(N(C)C(=O)c2cc3c(=O)oc4ccccc4c3s2)cc1Cl
CCc1ccc(NC(=O)C2CCCN2S(=O)(=O)c2ccc3nc(-c4ccccc4)[nH]c3c2)cc1 (configuration not stated)
COc1ccc(-c2nc(Cn3c(=O)cc(C)c4c(C)nn(-c5ccccc5)c43)c(C)o2)cc1OC
CCCc1nn2c(=O)cc(COC(=O)c3ccc(NC(=O)C(C)Oc4ccccc4)cc3)nc2s1 (configuration not stated)
Cc1ccccc1Nc1nn2c(=O)c3ccc(C(=O)NCCc4ccc(Cl)cc4)cc3nc2s1
O=c1cc(CSc2ncn[nH]2)[nH]c2ccc(F)cc12
O=C(CCc1nc(CN2CCN(S(=O)(=O)c3ccc(F)cc3)CC2)no1)N1CCCCC1
NS(=O)(=O)c1ccc2nc(NC(=O)COc3ccccc3)sc2c1
Cc1ccc(S(=O)(=O)N(Cc2nc(-c3ccc(Cl)cc3)no2)C2CCCCC2)cc1
CCOC(=O)c1ccc(N2C(=O)c3n[nH]c(C)c3C2c2ccc(O)c(OC)c2)cc1 (configuration not stated)
O=C(Nc1ccccc1Br)c1cc(CN2CCCC2)on1
COc1cc2ccccc2cc1C(=O)Nc1cccc(-c2nc3ccccc3o2)c1
CCOc1cccc(CNC(=O)c2ccc(N3CCCC3)c(NC(=O)Nc3ccccc3CC)c2)c1
COc1cccc(NC(=O)C(=O)NCC(c2ccc3c(c2)OCO3)N2CCN(C)CC2)c1 (configuration not stated)
COc1cc(NC(=O)CSc2nc3nc(C)c(Cc4ccc(C)cc4)c(C)n3n2)cc(OC)c1OC
CCCN1C(=O)C(Cc2nc3ccccc3c(=O)n2-c2ccccc2)c2cc(C)ccc21 (configuration not stated)
Cc1ccc(CCNC(=O)c2ccc3c(c2)N(Cc2cc(C)ccc2C)C(=O)c2ccccc2S3=O)cc1 (configuration not stated)
O=c1c(=O)n(Cc2c(F)cccc2Cl)ccn1Cc1ccccc1
Cc1ccccc1CNC(=O)CCc1cn(Cc2ccccc2C)c2ccccc12
O=C(/C=C/c1ccccc1)Nc1cc(-c2nc3cc(Cl)ccc3o2)ccc1Cl
CSc1ccc(CCNC(=O)c2ccc3c(c2)nc2n3CCOC2)cc1
Cc1ccc(C(=O)NCCSc2c(C)[nH]c3ccccc23)cc1C
CCOC(=O)c1ccc(NC(=O)Cn2c(=O)cc(C)c3c(C)nn(-c4cccc(F)c4)c32)cc1
COc1ccc(Cn2ccn(Cc3cccc(OC)c3)c(=O)c2=O)cc1
Cc1ccc(CCNC(=O)c2ccc(CNS(=O)(=O)c3ccc(C)cc3)cc2)cc1
Cc1cccc(OCCCC(=O)Nc2sc3c(c2C(N)=O)CCC(C)C3)c1 (configuration not stated)
O=C(CN1C(=O)COc2ccc(S(=O)(=O)N3CCCCCC3)cc21)N1CCN(c2cccc(C(F)(F)F)c2)CC1
CC(C)NC(=O)c1nn(-c2ccccc2F)nc1CO
O=C(CSc1oc(-c2ccco2)nc1S(=O)(=O)c1ccccc1)c1ccc(Cl)cc1
O=C(NC1CC(=O)N(c2ccc(F)cc2)C1)C1CCCCC1 (configuration not stated)
CCOc1ccc(NC(=O)c2cn(C3CCCCC3)c(=O)c3c2c2ccccc2n3C)cc1
O=C(CCc1ccccc1)NCc1ccc2c(c1)CCN2C(=O)c1ccccc1
O=C(CSc1nnc(CNC(=O)c2ccccc2)n1-c1ccc(F)cc1)Nc1ccccc1F
Oc1ccc(-c2nc3ccc(Cl)cn3c2Nc2ccc3c(c2)OCO3)cc1
